PHOSPHO1 inh = PHOSPHO1 (human) inhibition | Q8TCT1 | recombinant PHOSPHO1, absorbance phosphatase assay | inhibition, % at 13.3 µM | 1.1% of 290,000 active | AID 1565; in the data active = inhibition above about 60%
CHT inh = human CHT choline transport inhibition | Q9GZV3 | CHT-expressing cells, membrane potential dye, choline response; hits give low values | B-score at 10 µM | 0.86% of 310,000 active | AID 488975;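 active = B-score over 3 SD under the library average, and starting fluorescence ratio not unusually high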;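 also: choline stimulus applied at its EC90 after an EC20 pre-addition; B-score computed on integrated fluorescence ratio after choline addition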
ANO1 block = blocks the mouse calcium-activated chloride channel TMEM16A; AID 588511; normalized B-score (activity score, 25-100; higher = stronger inhibition) at 10 µM; Q8BHY3; HEK293 TMEM16A/YFP iodide influx fluorescence, ionomycin; 1.2% of 310,000 active;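 active = ratio plate-corrected score three or more library SD toward inhibition, starting fluorescence score within five deviations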;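 also: score derived from kinetic fluorescence span divided by baseline fluorescence per well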
CHT PAM = allosteric activators of human choline transporter CHT. Q9GZV3. CHT-expressing cells, membrane potential dye, choline EC20; hits give high values; LV-AA mutant CHT in HEK293 cells. B-score at 10 µM. 0.49% of 310,000 active;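 active = initial fluorescence not abnormally high and integrated response B-score, plate-corrected, over 3 SD above library mean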
TMEM16A act = activates or potentiates the mouse TMEM16A chloride channel | Q8BHY3 | HEK293 TMEM16A/YFP-H148Q/I152L, iodide quench fluorescence; hits give low values | B-score at 10 µM | 0.3% of 340,000 active;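 active = fluorescence-ratio B-score plate-corrected deviation score at least 3 library SD below zero, with starting fluorescence score within 5 deviations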;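 also: channel opened by trigger with iodide after compound preincubation; score built on the fluorescence ratio of max minus min over baseline; more negative score means more quench and so TMEM16A activation or potentiation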
HDAC3 inhib = blocks human histone deacetylase 3. recombinant HDAC3, fluorogenic peptide/trypsin coupled, fluorescence. inhibition, % at 8.3 µM. 0.15% of 320,000 active. AID 2718; in the data active = inhibition above about 26%, passing the limit was not always enough
CHT act confirm = confirmation of human choline transporter (CHT) activators; shares compounds with CHT PAM; activation, % at 10 µM; CHT-expressing cells, membrane potential dye fluorescence (FDSS); % of choline EC20–EC90 response window; HEK293 expressing CHT LV-AA mutant; choline added at its EC20; 91% of 2,500 active; AID 504833;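 active = primary screen active, with duplicate mean activation above negative control mean plus 3 SD, cut at about 11% in these data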
HEK293 MP dye = CHT activator counter-screen hit in parental HEK293 cells; membrane potential dye fluorescence (FDSS); measured after EC20 choline addition; 62% of 2,500 active; shares compounds with CHT PAM; ratio readout change at 10 µM, hits read low; AID 623908;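 active = duplicate-averaged ratio beyond 3 SD from buffer wells, up or down, though filed actives are nearly all decreases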
Each line names hits and unclear results; the compound was inactive in the other large screens (follow-up assays come after a bar, where shown). Only some compounds are listed: those with a hit (about 3.2% of all), similar ones and a draw of the others.

COc1cc(NC(=O)COC(=O)/C=C/c2ccc(O)c(OC)c2)cc(OC)c1	none
O=[N+]([O-])c1cccc(/C=N/Nc2nccnc2Cl)c1	CHT PAM 6.2 | CHT act confirm 41 | HEK293 MP dye -37
Cc1cc(C)c2c(CC(=O)NCc3ccco3)coc2c1	none
CC1(C)CC(N2CCN(c3ccccc3)CC2)=CC(=[N+]2CCCC2)C1	PHOSPHO1 inh 86 | CHT act confirm 41 | HEK293 MP dye inactive
Cc1cc(C)c2c(CN3CCN(C)CC3)cc(=O)oc2c1	none | CHT act confirm 46 | HEK293 MP dye -42
COc1ccc(N2CCN(C(=O)c3ccc4c(c3)NC(=O)C(CSCc3cccc(F)c3)N4)CC2)cc1 (centres undefined)	none (no result: TMEM16A act)
Cc1ccc2c(n1)sc1c(N)ncnc12	CHT PAM 8.3 | CHT act confirm 53 | HEK293 MP dye -32
CCc1nc2ccccc2[nH]c1=O	none
Cc1ccnc2nc(C(=O)Nc3nccs3)nn12	none | CHT act confirm 40 | HEK293 MP dye inactive
CC1CCC2(CC1)NC(=O)N(NC(=O)c1cccs1)C2=O (centres undefined)	none (no result: PHOSPHO1 inh, CHT inh, ANO1 block, CHT PAM)
O=C1CCc2cc(S(=O)(=O)NC(C(=O)N3CCN(c4ccccn4)CC3)c3ccccc3)ccc2N1 (centres undefined)	none
CCn1c2c(c(=N)c3c1CCC3)CCCC2	CHT PAM 9.3 | CHT act confirm 68 | HEK293 MP dye -65
CCc1ccc2nc(NC(=O)C3CSC4(C)CCC(=O)N34)sc2c1 (centres undefined)	none (no result: PHOSPHO1 inh)
Cc1nnc2sc(-c3cccc(NC(=O)c4cccnc4)c3)nn12	CHT PAM 7.9 | CHT act confirm 35 | HEK293 MP dye -49
CCOC(=O)c1c(CSc2ccc(C)cc2)n(C)c2cc(Br)c(O)c(CN(C)C)c12	none
Cc1cc(C)nc(NC(=O)c2cnc3sccn3c2=O)n1	CHT PAM 9.1 | CHT act confirm 52 | HEK293 MP dye -51
CCN(CC)C(=S)SCC(=O)c1ccccc1	none
CN(C)c1ccc(/C=N/NC(=O)C(=O)/C=C2\NC3(CCCC3)Cc3ccccc32)cc1	CHT PAM 6.7 | CHT act confirm inactive | HEK293 MP dye inactive
COc1ccc(-c2nnc3ccc(SCC(=O)N4CCCCC4)nn23)cc1OC	none | CHT act confirm 20 | HEK293 MP dye inactive
O=C(N/N=C/c1ccc(OCc2ccccc2)cc1)c1ccco1	none
CCCN(CCC)CCCNC(=O)c1cn(CC)c2ccc(S(=O)(=O)N3CCc4ccccc4C3)cc2c1=O	none
Cc1ccc(-n2cc(CN3CCNC(=O)CC3)c(-c3cccc(C)c3)n2)cc1	none
C[n+]1ccc(/C=C/c2ccccc2O)c2ccccc21	none | CHT act confirm 30 | HEK293 MP dye -39
CC[n+]1ccc(C)c2cc(P(=O)(c3ccccc3)c3ccccc3)ccc21	CHT PAM 7.8 | CHT act confirm 58 | HEK293 MP dye -42
CN(Cc1ccno1)Cc1cn(C)nc1-c1ccc(Oc2ccccc2)cc1	none
O=C(CCNS(=O)(=O)c1ccccc1C(F)(F)F)NCCCN1CCOCC1	none (no result: PHOSPHO1 inh, CHT inh, ANO1 block, CHT PAM)
CCOC(=O)[C@H]1[C@H]2COc3ccc(Br)cc3[C@@H]2N2C(=O)N(c3ccccc3)C(=O)[C@@]12C	none (no result: PHOSPHO1 inh, CHT inh, ANO1 block, CHT PAM)
CCCOc1ccc(C(=O)NNC(=S)NC(C)=O)cc1	none
Cc1ccc(C(C(=O)NC2CCCCC2)N(Cc2ccco2)C(=O)Cc2c[nH]c3ccccc23)o1 (centres undefined)	CHT PAM 6.4 | CHT act confirm 26 | HEK293 MP dye inactive
CC1(C)CC(N2CCCC2)=CC(=[N+]2CCCCCC2)C1	CHT PAM 8.6 | CHT act confirm 54 | HEK293 MP dye inactive
COc1ccc2c(c1)c(C(=O)CN1CCOCC1)c(C)n2C	none | CHT act confirm 38 | HEK293 MP dye -37
CN(C)c1cccc2c(C=C(C#N)C#N)ccc(N(C)C)c12	CHT PAM 11 | CHT act confirm 57 | HEK293 MP dye -73
CCOC(=O)C1(CCOc2ccccc2)CCN(Cc2ccc(-n3cccn3)cc2)CC1	ANO1 block 25, CHT PAM 6.3 | CHT act confirm 27 | HEK293 MP dye inactive
CCOC(=O)c1c(-c2ccc(Cl)cc2)c(C#N)c(=O)n(N)c1N	none
CCN1CCN(Cc2nc3c(c(=O)n(C)c(=O)n3C)n2CCc2ccccc2)CC1	none (no result: CHT inh, ANO1 block, CHT PAM, HDAC3 inhib)
CCCc1nnc(NC(=O)Nc2ccccc2OC)s1	none
CCN1CCN(Cc2cc(=O)oc3ccc(C)cc23)CC1	none | CHT act confirm 44 | HEK293 MP dye -46
CCCn1c(=N)c(C#N)cc2c(=O)n3ccccc3nc21	CHT PAM 7 | CHT act confirm 48 | HEK293 MP dye -64
Cc1cc(NCCCn2ccnc2)n2nc(-c3ccc(F)cc3)cc2n1	CHT PAM 8 | CHT act confirm 42 | HEK293 MP dye -71
Cc1cccc2nc(CSC(=N)N)c(Br)n12	none | CHT act confirm 28 | HEK293 MP dye -38
CCC(C)C(NC(=O)C1CCC(C)CC1)C(=O)Nc1ccc(OC)cc1OC (centres undefined)	none
CCN(CC)CCCNc1ncnc2ccccc12	CHT PAM 7.8 | CHT act confirm 61 | HEK293 MP dye -66
CCOC(=O)C1(Cc2cccc(OC)c2)CCN(Cc2cccc3cnccc23)CC1	none | CHT act confirm 22 | HEK293 MP dye inactive
CN(C)c1cccc2c(/C=N/O)ccc(N(C)C)c12	none | CHT act confirm 50 | HEK293 MP dye -41
Brc1ccc2c(c1)OCCOCCOc1cc(Br)ccc1OCCOCCOCCO2	ANO1 block 100, CHT PAM 14 | CHT act confirm 57 | HEK293 MP dye inactive
COc1cc(C)c(Cl)c(C)c1S(=O)(=O)NC1CC(C)(C)NC(C)(C)C1	none (no result: HDAC3 inhib)
COc1cccc(C(=O)Nc2ccc3nc(N4CCOCC4)cc(C)c3c2)c1	CHT PAM 6.8 | CHT act confirm 42 | HEK293 MP dye -43
CCOC(=O)C1CCN(C(=O)CCc2nnc3ccc(N4CCN(C)CC4)nn23)CC1	CHT PAM 8.1 | CHT act confirm 73 | HEK293 MP dye -72
Cc1ccccc1Nc1c(-c2ccc(N3CCOCC3)cc2)nc2cnccn12	CHT PAM 9.4 (no result: HDAC3 inhib) | CHT act confirm 29 | HEK293 MP dye -55
O=C(N/N=C/c1ccc2cccnc2c1)c1ccco1	none | CHT act confirm 37 | HEK293 MP dye inactive
CCN(C1CCCCC1)S(=O)(=O)c1cc(C)ccc1OC	none
N#Cc1ccccc1OCC(O)CS(=O)(=O)c1ccccc1 (centres undefined)	none
COc1ccc(-c2csc(N(CCCN(C)C)C(=O)c3ccccc3F)n2)cc1	none
N=c1c2c(n(Cc3cccc(Cl)c3)c3c1CCC3)CCCC2	CHT PAM 8.8 | CHT act confirm 66 | HEK293 MP dye -41
COc1ccc(OC)c2c(C)cc(C)nc12	CHT PAM 8.8 | CHT act confirm 57 | HEK293 MP dye -81
C(=N\n1cnnc1)/c1ccccn1	none
